A selection: hits, their analogues and other compounds. The true share with any hit is near 3%.
SENP8 block-1 – blocks the human protease SENP8; Q96LD8; purified SENP8, Z-RLRGG-aminoluciferin cleavage, luminescence; hit rate 1.2% among 330,000; inhibition, % at 10 µM; AID 2540; in the data active = inhibition above about 50%
SENP7 inh – inhibitors of human SENP7 protease. Q9BQF6. recombinant SENP7, Z-RLRGG-aminoluciferin luminescence, 40 min. inhibition, % at 5 µM. hit rate 1.5% among 330,000;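 active = inhibition above about 50% at the single test dose, limit read from the data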;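 also: plate controls were DMSO with enzyme for no effect and no enzyme buffer wells for full effect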
C8 TRAIL sens – caspase-8 TRAIL sensitization | NB7+C8 cells + TRAIL, ATPlite viability luminescence | inhibition (viability loss, TRAIL sensitization), % at 10 µM | hit rate 1% among 360,000 | AID 624354;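 active = compounds causing at least 50% loss of cell viability in the single-dose screen, relative to plate controls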
SENP8 block-2 – blocks human SENP8 cleavage of Nedd8 substrate; Q96LD8; AID 602440; hit rate 0.64% among 360,000; inhibition, % at 20 µM; recombinant SENP8, Nedd8 substrate fluorescence; in the data active = inhibition mostly above about 40%, no sharp cut-off; inactive = mostly below about 27%
SENP6 block – blocks the human protease SENP6 | inhibition, % at 10 µM | Recombinant SENP6 catalytic domain, aminoluciferin luminescence | Q9GZR1 | hit rate 1.8% among 330,000 | AID 2599;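 active = inhibition above about 50% at the single tested dose, limit read from the data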;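 also: plate controls were DMSO wells with enzyme for no effect and DMSO wells lacking enzyme for full effect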
Target sequence (Q9GZR1 628-1112 limits assumed): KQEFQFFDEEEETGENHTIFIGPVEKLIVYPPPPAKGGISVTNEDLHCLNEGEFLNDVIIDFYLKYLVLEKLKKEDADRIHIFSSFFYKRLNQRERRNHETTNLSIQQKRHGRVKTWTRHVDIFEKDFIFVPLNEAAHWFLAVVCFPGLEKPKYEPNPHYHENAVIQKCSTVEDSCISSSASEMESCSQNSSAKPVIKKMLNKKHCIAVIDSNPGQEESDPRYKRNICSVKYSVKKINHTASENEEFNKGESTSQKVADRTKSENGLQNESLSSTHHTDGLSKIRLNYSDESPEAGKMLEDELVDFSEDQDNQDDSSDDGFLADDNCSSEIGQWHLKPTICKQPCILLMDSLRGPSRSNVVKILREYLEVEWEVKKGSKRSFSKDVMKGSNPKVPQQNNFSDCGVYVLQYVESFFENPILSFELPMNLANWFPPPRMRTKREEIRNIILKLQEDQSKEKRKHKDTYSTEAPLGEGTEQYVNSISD
PPC-1+TRAIL kill – kills PPC-1 cancer cells in the presence of TRAIL. PPC-1 cells + TRAIL, ATPLite viability luminescence. hit rate 0.41% among 220,000. cell killing (% activity), % at 4 µM or 5 µM;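 active = cell killing above 50% in the first pass at 4 µM, then a duplicate retest at 5 µM averaging 50% or more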;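 also: plate controls were cells with TRAIL plus DMSO for no effect and medium-only wells lacking cells for full effect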
SENP8 confirm – human SENP8 inhibition, confirmed. shares compounds with SENP7 inh. Recombinant SENP8, Z-RLRGG-aminoluciferin luminescence, 60 min. inhibition, % at 12.5 µM. hit rate 40% among 6,200;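 active = mean inhibition across replicates above about 50%, limit read from the data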
SENP6 confirm – confirmation of human SENP6 protease inhibitors. AID 488915. hit rate 58% among 6,200. inhibition, % at 12.5 µM. shares compounds with SENP7 inh. recombinant SENP6, Z-RLRGG-aminoluciferin luminescence
SENP7 confirm – confirmation of human SENP7 protease inhibitors; shares compounds with SENP7 inh; recombinant SENP7, Z-RLRGG-aminoluciferin luminescence, 40 min; inhibition, % at 12.5 µM; hit rate 69% among 6,200; AID 488917
Casp3 SENP sel – inhibits human caspase-3 in SENP selectivity test | hit rate 60% among 6,200 | shares compounds with SENP7 inh | purified caspase-3, Z-DEVD-aminoluciferin luminescence, 60 min | inhibition, % at 12.5 µM;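 active = mean inhibition above about 50%, limit read from the data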;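 also: plate controls were enzyme with DMSO for no effect and wells without caspase-3 for full effect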
Luc interf – luminescence interference (SENP counter-screen); shares compounds with SENP7 inh; Pre-incubated SENP8/Z-RLRGG-aminoluciferin, luciferase luminescence interference; inhibition, % at 12.5 µM; hit rate 39% among 6,200; AID 488919;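 active = mean inhibition above about 50% when retested at one dose, limit read from the data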;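 also: plate controls were DMSO wells with completed reaction for no effect and substrate without enzyme for full effect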
* = called active by the depositor; i = inactive; · = not tested or not shown.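 The calls were made as follows, unless noted: active = mean inhibition above about 50% in the one-dose retest (limit read from the data); inactive = the rest.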

SMILES	SENP8 block-1	SENP7 inh	C8 TRAIL sens	SENP8 block-2	SENP6 block	PPC-1+TRAIL kill	SENP8 confirm	SENP6 confirm	SENP7 confirm	Casp3 SENP sel	Luc interf
Cn1cccc1C(=O)NC(=O)COC(=O)C12CC3CC(CC(O)(C3)C1)C2	42.4	61.9*	2.0	-7.2	54.1*	-11.4	61.6*	58.5*	82.5*	84.5*	1.5
NS(=O)(=O)c1ccc(CCNC(=O)Cc2ccc(Cl)cc2)cc1	-7.0	-8.7	-4.0	1.6	-13.6	·	·	·	·	·	·
CC(C)NC(=O)Nc1ccc2c(c1)C(=O)N([C@H](C)CO)C[C@@H](C)[C@@H](CN(C)C(=O)NC1CCCCC1)O2	-11.5	-1.4	2.1	-86.9	-4.6	·	·	·	·	·	·
CCN(Cc1ccc2c(c1)OCO2)C(=O)/C=C/c1cccc(Br)c1	-12.7	-4.1	10.1	1.5	-5.6	·	·	·	·	·	·
NC(N)=NS(=O)(=O)c1ccc(NC(=S)NC(=O)c2ccc3c(c2)OCO3)cc1	-4.5	-1.8	-1.8	-1.5	13.2	18.7	·	·	·	·	·
COc1cc(SC)ccc1C(=O)NNC(=O)c1cc(C)oc1C	93.9*	97.5*	69.1*	-4.5	97.9*	·	97.6*	98.6*	102.6*	98.3*	92.6*
Cc1c(NC(=O)Nc2cccc(C#N)c2)c(=O)n(-c2ccccc2)n1C	-3.0	2.3	6.7	-7.7	-15.1	·	·	·	·	·	·
O=C(Nc1ccc2c(c1)CCC2)c1cnccn1	34.9	47.5	3.2	6.5	52.3*	-1.7	54.6*	51.6*	82.6*	77.4*	29.0
CC1(CNC(=O)C(=O)NCC2(C)CO2)CO1 (configuration not stated)	·	·	-4.5	5.6	·	·	·	·	·	·	·
COc1ccc(S(=O)(=O)Oc2ccc3ccccc3c2)cc1	-19.6	-2.7	-9.0	9.1	-13.2	-2.5	·	·	·	·	·
c1ccc2sc(-c3ccncc3)nc2c1	36.0	66.8*	-2.0	-13.6	67.8*	7.8	28.3	54.9*	83.0*	79.5*	34.8
O=C(/C=C/c1cccc(Br)c1)c1ccc2c(c1)OCO2	34.3	-32.8	-13.4	3.1	76.1*	·	4.2	4.8	-13.3	-12.7	9.5
Nc1nc(-c2ccccc2)nc2sc3c(c12)CCCC3	57.8*	75.2*	76.2*	-400.8	84.3*	54.7*	2.8	69.6*	89.5*	45.5	11.8
CCOc1ccc(/C=N/NC(=O)c2ccc(Cn3cc(Br)cn3)o2)cc1	2.5	8.3	9.1	-48.3	55.3*	18.7	22.1	16.6	57.0*	22.9	49.8
CC(=Nc1ccc(C)c(C)c1)C1=C(O)CSC1=O	22.3	9.3	10.3	-17.6	54.3*	0.4	58.1*	56.4*	81.8*	73.8*	63.6*
COc1cccc(OCc2ccc(Cl)cc2)c1C#N	92.9*	97.2*	59.3*	13.6	90.5*	31.0	83.9*	95.5*	99.5*	88.0*	41.3
O=C(N/N=C/CCc1ccccc1)C1CCCCC1	4.5	4.0	-1.7	14.0	1.1	2.6	·	·	·	·	·
CCc1nc2c(OCCC3CCCCC3)cccn2c1N(C=O)Cc1ccccc1	·	·	29.3	4.5	·	·	·	·	·	·	·
O=C(Nc1ccc2c(c1)CCC2)c1cc(S(=O)(=O)N2CCN(c3ccccc3)CC2)ccc1Cl	-3.6	-6.9	0.6	16.2	-9.3	28.9	·	·	·	·	·
CCO/C=C1\C(=O)N(c2ccccc2)C(=O)c2ccccc21	14.9	-7.4	-4.8	-246.5	53.3*	16.7	14.4	53.9*	24.2	19.3	-1.5
CC(C)C[C@H]1CN(CCCC[C@@H]2CNC(=O)C(=O)N2CC2CCCCC2)C(=O)C(=O)N1CCc1ccccc1	·	·	4.5	16.3	·	·	·	·	·	·	·
COn1c(-c2ccccc2)nc2ccc(Cl)cc21	21.9	23.5	0.2	-22.0	54.4*	-0.3	39.0	38.7	71.7*	39.3	43.8
